Compound activity from PubChem BioAssay.
CHX counter: counter-screen hit for Shiga toxin inhibitors, cycloheximide; 300,000 tested, 12% active; cell reporter, cycloheximide protein synthesis inhibition counterscreen; max response, %; in the data active = max response mostly above about 13%, no sharp cut-off; inactive = mostly below about 14%; note: read at 38.3 µM for the half of the compounds with a filed dose
Shiga inhibitor: Shiga toxin inhibition | Vero cells, Shiga toxin protein synthesis inhibition reporter | inhibition, % at 38.7 µM | 290,000 tested, 9.2% active | AID 2315; in the data active = inhibition mostly above about 28%, no sharp cut-off; inactive = mostly below about 43%
Sm TGR inh: S. mansoni TGR enzyme inhibition | Q962Y6 | Potency, µM (highest dose often 114 µM), usual class: inhibitors | 360,000 tested, 3% active | purified TGR, DTNB reduction, TNB absorbance 405 nm; note: nearly all actives have a fitted effect of over 60% in size
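First, TGR (20 nM dispensed) and NADPH were mixed with compound. Second, a 15 min room-temperature incubation followed. Third, further NADPH and then DTNB were added to start the reaction. Finally, TNB absorbance was monitored kinetically.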
NS1 inh: inhibitors of influenza NS1 protein function. Potency, µM (top dose mostly 46.1 µM). 270,000 tested, 0.4% active; calls by dose curve; note: actives are rising curves; nearly all actives have a fitted effect of over 50% in size
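In this qHTS, NS1 from influenza A is expressed in budding yeast, where it slows growth. Cells are switched from glucose to 2% galactose medium (pH 6.0, -URA), treated with compound, and growth recovery is read at OD600.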
Pf growth 96h: P. falciparum growth inhibition at 96 hours; P. falciparum luciferase reporter growth, 96 h; Potency, µM (highest dose often 28.7 µM), actives largely listed as inhibitors; 320,000 tested, 6.9% active; AID 504834
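Parasite growth measured via integrated firefly luciferase reporter in P. falciparum. Infected erythrocytes at 2% hematocrit, 0.05% parasitemia final were treated 96 hours at 37 C under 5% CO2, and luminescence was read.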
Pf growth 48h: P. falciparum growth inhibition at 48 hours (one generation); P. falciparum luciferase growth in erythrocytes, 48 h; 310,000 tested, 5.9% active; Potency, µM (titrated, usually from 28.7 µM), actives largely listed as inhibitors; AID 504832
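First compound was added to culture medium, then infected red cells at 0.1% parasitemia and 2% hematocrit (final). After incubation at 37 C under 5% CO2, luciferase detection reagent was dispensed and light output recorded.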
Large screens that a line does not name were inactive. The list is not random: actives were taken first. Their share in the collection is about 21%. Unless noted, calls come from the whole dose curve; as a rule, active = well fitted curve in the direction sought with a large enough effect; inconclusive = small, poorly fitted or top-dose-only effect, or another doubt; inactive = no such curve, though single readings can be large; an effect the other way counts as inactive or inconclusive.

CCOC(=O)c1ccc2nc(C)c(C)nc2c1	Shiga inhibitor 61
CN(C(=O)CC1C(=O)NCCN1CC(c1ccccc1)c1ccccc1)C(C1CC1)C1CC1 (stereo not drawn)	Sm TGR inh 45µM, Pf growth 96h inconclusive, Pf growth 48h inconclusive
COc1ccc(C(=O)C2CCCN(Cc3cnc(C)s3)C2)cc1OC (stereo not drawn)	Pf growth 96h 15µM
CCSc1nnc(-c2ccncc2)o1	none
Cn1c(-c2ccc3nc(N)sc3c2)nc2cc(N)ccc21	CHX counter 20.6 (no result: Pf growth 96h, Pf growth 48h)
Cc1oc(-c2ccc(Cl)cc2)nc1CS(=O)CC(=O)NCCCN1CC(C)CC(C)C1 (stereo not drawn)	Pf growth 96h inconclusive, Pf growth 48h inconclusive
CC1(C)[C@@H]2CC[C@]1(CC(=O)O)[C@H](Cl)C2	none (no result: CHX counter, Shiga inhibitor, Sm TGR inh, Pf growth 96h, Pf growth 48h)
Cc1ccc(NC(=O)N/C=C/c2ccco2)cc1C	Sm TGR inh inconclusive
CCCCn1c(=O)[nH]c(=O)c2c1nc(-c1ccc3ccccc3c1)n2CC	Pf growth 96h inconclusive (no result: NS1 inh)
COc1ccc(C(=O)C2CCCN(Cc3cnc(N4CCCC4)s3)C2)cc1OC (stereo not drawn)	Pf growth 96h inconclusive, Pf growth 48h inconclusive
Cc1ccnn1CCC(=O)N1CCCC(Nc2ccc(F)c(F)c2)C1 (stereo not drawn)	Sm TGR inh inconclusive, NS1 inh inconclusive, Pf growth 96h 12µM
CO/N=C(\Cn1ncc(N2CCOCC2)c(Br)c1=O)c1ccc(Cl)cc1	Pf growth 96h inconclusive
Cc1cc(CC(C)CC(C)(C)C)n(O)c(=O)c1 (stereo not drawn)	Pf growth 96h 3µM, Pf growth 48h 4.8µM (no result: CHX counter, Shiga inhibitor, Sm TGR inh, NS1 inh)
O=C(Nc1cccc(S(=O)(=O)N2CCOCC2)c1)c1ccco1	none (no result: Pf growth 96h)
CC(C)(C)C(=O)Cn1ncc(NC2CC2)c(Br)c1=O	CHX counter 13
Cn1c(=O)c2[nH]c(CCCCC(=O)O)nc2n(C)c1=O	none (no result: CHX counter, Shiga inhibitor, Sm TGR inh, Pf growth 96h, Pf growth 48h)
CCc1nnc(NS(=O)(=O)c2ccc(N=Cc3c(C)[nH]n(-c4ccc(C)c(C)c4)c3=O)cc2)s1	CHX counter 12
NC(=O)c1ccc(C(=O)Nc2ccc([As](=O)(O)O)cc2)cc1	Sm TGR inh 45µM
O=C(OCCCN1CCCCC1)c1ccc(O)cc1	Pf growth 96h 2.6µM
Cc1ccc(SCC(=O)N2CC(C)OC(C)C2)cc1 (stereo not drawn)	NS1 inh inconclusive
Cc1cccc(NS(=O)(=O)c2ccc3c(c2)[C@H]2C=CC[C@H]2[C@@H](c2ccc(F)cc2)N3)c1	none (no result: CHX counter, Shiga inhibitor, NS1 inh, Pf growth 96h, Pf growth 48h)
COc1ccc(CNC(=O)CCCN2C(=O)COc3ccc(C)cc32)cc1	none (no result: CHX counter, Shiga inhibitor, NS1 inh, Pf growth 96h, Pf growth 48h)
CC(C)(C)OC(=O)NC1CNNC1=O (stereo not drawn)	none (no result: CHX counter, Shiga inhibitor, NS1 inh)
O=C(OC(c1ccccc1)c1nccc2ccccc12)c1cc([N+](=O)[O-])cc([N+](=O)[O-])c1 (stereo not drawn)	Pf growth 96h 10µM
Cc1ccc(N(C(=O)c2ccco2)C2C=CS(=O)(=O)C2)cc1 (stereo not drawn)	none (no result: NS1 inh)
COc1ccc(NC2CCCN(C(=O)CN3CCOC3=O)C2)cc1OC (stereo not drawn)	none
CCCCNCc1cc2ccccc2o1	none
O=C(Cn1c(=S)[nH]c2ccccc2c1=O)N1CCN(c2ccc(F)cc2)CC1	none (no result: NS1 inh)
O=C(Oc1cc(=O)oc2c1c(=O)n1c3c(cccc23)CC1)c1ccccc1	Sm TGR inh 10µM, Pf growth 96h inconclusive
CCc1cccc(NC(=O)c2cc(S(=O)(=O)N3CCCCCC3)cn2C)c1	none (no result: CHX counter, Shiga inhibitor, NS1 inh, Pf growth 96h, Pf growth 48h)
Cc1ccc(-n2nc3ccc(NC(=O)/C=C/c4ccco4)cc3n2)cc1	CHX counter 22, Shiga inhibitor 74
O=C(N/N=C/c1ccco1)C1CC1c1ccccc1 (stereo not drawn)	Sm TGR inh inconclusive
Cn1nnc(NC(=S)NC(=O)c2cccs2)n1	Sm TGR inh inconclusive
O=[N+]([O-])c1c2ccccc2cc2ccccc12	Pf growth 96h inconclusive, Pf growth 48h 2.62µM (no result: CHX counter, Shiga inhibitor, NS1 inh)
CC(=O)N[C@H]1C(O[C@@H]2O[C@H](C[C@@H](O)[C@H]3O[C@@H](N4CCC(=O)NC4=O)[C@H](O)[C@@H]3O)[C@H](O)[C@H](O)[C@H]2NC(=O)/C=C/CCCCCCCCCCC(C)C)OC(CO)[C@@H](O)[C@@H]1O (stereo partly drawn)	none (no result: Sm TGR inh, NS1 inh, Pf growth 96h, Pf growth 48h)
Cc1cccc(OCC(=O)NS(=O)(=O)c2ccc(Br)cc2)c1	Pf growth 96h inconclusive
CCOC(=O)c1sc(NC(=O)CCc2ccccc2)nc1C	none
NNc1nc2c(-c3ccc(F)cc3)nnn2c2ccccc12	CHX counter 51, Shiga inhibitor 130 (no result: NS1 inh)
COC(=O)C1=C(c2ccc(F)cc2OCc2ccccc2)C[C@@H]2CC[C@H]1N2C(=O)NCc1ccccc1Cl	Pf growth 96h 4.15µM, Pf growth 48h 5.22µM (no result: CHX counter, Shiga inhibitor, NS1 inh)
COc1cc(O)c(C(CC(=O)N2CCCCC2)c2ccc(N(C)C)cc2)c(OC)c1 (stereo not drawn)	none
Nc1ncnc(N2CCc3ccccc32)c1[N+](=O)[O-]	Pf growth 96h inconclusive, Pf growth 48h inconclusive
Cc1ccc(N2CN=C3SCC(=O)N3C2)cc1C	CHX counter 21.9, Pf growth 96h inconclusive
O=C(O)c1ccccc1C(=O)NNc1ccc(F)cc1	Sm TGR inh 50.1µM
S=C(NCc1ccccn1)Nc1ccccc1Cl	none
CN(C)/C=C(/C(=O)c1ccc(Cl)cc1)S(=O)(=O)c1ccc(Cl)cc1	none
CC(=O)/C=C1\SC(CC(=O)O)C(=O)N1c1ccccc1 (stereo not drawn)	Pf growth 96h inconclusive (no result: Pf growth 48h)
CN(C)c1ccc(C(CN)c2c[nH]c3ccccc23)cc1 (stereo not drawn)	Pf growth 96h inconclusive, Pf growth 48h 9.28µM
Cc1ccc(-n2[nH]c(C)c(C=Nc3ccc(S(=O)(=O)Nc4nccs4)cc3)c2=O)cc1	none
CCOc1cc(C2c3c(-c4ccccc4)n[nH]c3C(=O)N2c2ccc(C(=O)O)cc2)ccc1O (stereo not drawn)	Sm TGR inh 25µM (no result: NS1 inh)
O=C(Nc1ccc2c(c1)OCO2)C1CC(c2cccc(Br)c2)=NO1 (stereo not drawn)	none
CC(=O)Oc1ccc2c(C)c(CC(=O)N3CCN(C(=O)C4COc5ccccc5O4)CC3)c(=O)oc2c1C (stereo not drawn)	Pf growth 96h inconclusive, Pf growth 48h 11.7µM
CCCC12CN(C(=O)c3ccc([N+](=O)[O-])cc3)CC(C)(CN(C(=O)c3ccc([N+](=O)[O-])cc3)C1)C2=O	Pf growth 96h 10µM, Pf growth 48h 12µM
COc1ccccc1C1Nc2cccc3cccc(c23)N1	Sm TGR inh inconclusive, Pf growth 48h inconclusive
O=C(CCCn1c(=S)[nH]c2cc3c(cc2c1=O)OCO3)NCc1cccc(Cl)c1	Pf growth 96h 9.28µM
